# Hits are enriched below; roughly 3% of the tested compounds scored in any of these assays.
# CF NFkB block: inhibitors of cystic fibrosis induced NF-kB. AID 588850. inhibition, % at 5 µM. 0.86% of 360,000 active. KKLEB NF-kB-GFP reporter, PAF-induced, GFP fluorescence overnight;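 active means at least 50% inhibition at 5 µM, scaled per plate between neutral and stimulator controls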;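 further: PAF is a Pseudomonas aeruginosa culture filtrate used as stimulus; plate controls were PAF-stimulated DMSO wells for no effect and unstimulated DMSO wells for full effect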
# Peg3 promoter: inhibitors of Peg3 promoter; inhibition, % at 20 µM; HeLa PEG-Prom luciferase reporter, luminescence, overnight; AID 588405; 1.7% of 360,000 active;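 active means inhibition of at least 50% at 20 µM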
# HIF-2a block: inhibitors of HIF-2a; 786-0 RCC cells HIF-2a reporter, luciferase luminescence, overnight; inhibition, % at 18.8 µM; 0.72% of 360,000 active; AID 624352;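 active means inhibition of the luminescence signal of 40% or more relative to plate controls, in a single-dose primary screen at 18.75 µM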
# EBV LMP1 NFkB: inhibitors of Epstein-Barr LMP1-induced NF-kappaB reporter. LMP1-induced NF-kappaB luciferase reporter cells, luminescence. inhibition, % at 12.5 µM. 0.69% of 350,000 active. AID 504558; in the data active means inhibition above about 41%; inconclusive means no clear call, values can overlap the other calls;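 further: 0% = neutral control wells and 100% = reference inhibitor control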
# TRPM1 prom inh: MITF TRPM1 promoter inhibition in SK-MEL-5 cells; inhibition, % at 12.5 µM; AID 488899; 0.83% of 330,000 active; SK-MEL-5 TRPM1 promoter luciferase, 24 h;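 active means mean inhibition across replicates of 60% or more, whatever share of single replicates reaches that level; inconclusive means some that reach 60%, reason not given; inactive means mean inhibition across replicates below 60%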
# KKLEB cytotox: counter-screen for CF NF-kB inhibitors: cytotoxicity | KKLEB CF airway cells viability, ATPlite luminescence, overnight; hits give low values; cells stimulated with P. aeruginosa culture filtrate | activity change (cytotoxicity), % at 5 µM | 0.36% of 360,000 active;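 active means corrected activity change at or below -50% at 5 µM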
# Active calls of the source: *; ? = inconclusive; nt = not tested or not shown.
SMILES,CF NFkB block,Peg3 promoter,HIF-2a block,EBV LMP1 NFkB,TRPM1 prom inh,KKLEB cytotox
COC(=O)[C@@]12C[C@@H](CC(=O)NCCc3ccccc3OC)C(=O)N(Cc3cccc4ccccc34)C1=CCC(C)(C)C2,nt,nt,-10,nt,nt,nt
COc1cc2c(cc1OC)C(=O)C(Br)CC2 (stereo not drawn),70*,65*,8,-3,nt,-16
O=C(C(Br)=Cc1ccccc1)c1ccccc1,94*,108*,86*,-28,94*,-43
CC(=O)COc1ccc2c(-c3cccc([N+](=O)[O-])c3)cc(=O)oc2c1,-16,-4,11,-3,9,4
Cc1cccc(N=C2CCCC2C(=O)Nc2cccc(C)c2C)c1C (stereo not drawn),0,30,7,0,11,7
COc1ccc(CN2C[C@@H](CO)O[C@@H](n3cnc4c(N5CCOCC5)ncnc43)C2)cc1,-19,-6,4,nt,nt,10
COc1ccc(S(=O)(=O)N(C(=O)c2ccco2)c2cc3sc(=O)oc3c3ccccc23)cc1,71*,19,-12,1,24,-31
CCOc1ccc2c(c1)C(C)=CC(C)(C)N2,8,10,0,-1,-11,0
O=C(OCC(=O)N1CCc2ccccc2C1)c1ccc(Cl)c([N+](=O)[O-])c1,12,99*,24,-4,11,-6
O=C(O)C1C2OC3C(OC(=O)C31)C2Br (stereo not drawn),31,9,10,-1,-2,-10
C[N+](C)(C)CCC(=O)N1C/C(=C/c2ccccc2)C(=O)/C(=C\c2ccccc2)C1,-118,77*,0,-42,3,8
O=C(NCc1ccccc1)c1ccc(-c2cn[nH]c2)c2ccoc12,54*,-171,-171,nt,nt,-67*
Nc1ccc2c(c1)C(=NO)c1cc([N+](=O)[O-])ccc1-2,31,44,-19,14,22,-7
CCC(=O)Nc1cc2nn(-c3ccc(C)cc3)nc2cc1C,-6,62*,-40,63*,60,-32
CCOc1cc(C(=O)CSc2nnc(CNc3ccc(Cl)cc3)o2)ccc1NC(=O)CC,5,66*,3,-6,85*,2
N#Cc1cnn2c1nc(N1CCCCC1)c1ccccc12,43,51*,25,3,28,-40
Cc1ccccc1-c1cc2nc(OCC3CCCO3)n(C)c(=O)c2s1 (stereo not drawn),-1,-4,-19,nt,nt,2
COc1cc([N+](=O)[O-])cc(/C=N/NC(=O)c2ccc(NC(=O)c3ccc(C)cc3)cc2)c1O,82*,47,28,-5,72*,-75*
O=C(c1ccc(CS(=O)Cc2ccccc2Cl)o1)N1CCN(c2cccc(Cl)c2)CC1 (stereo not drawn),-29,37,22,70*,1,16
COc1cc(NC(=O)c2cc3ccccc3cc2O)c(OC)cc1Cl,50*,-7,-82,9,29,-55*
CCN(CC)C1CCCCC1NS(=O)(=O)c1ccc(Cl)cc1 (stereo not drawn),-22,3,9,52*,-12,12
Cc1nc(Nc2nc3ccccc3o2)nc2c1CCC2,-33,48,26,57*,25,18
CCCNC(=O)c1cn(CC)c2cc(N3CCN(C(=O)c4ccco4)CC3)c(F)cc2c1=O,-21,19,10,12,0,26
Cc1ccc(Cn2c(C)c(C(=O)NCc3cccs3)sc2=O)cc1,4,12,0,nt,nt,-14
CN(C)S(=O)(=O)c1cccc(NC(=O)c2ccccc2OCc2ccc(F)cc2)c1,32,5,-3,-6,-7,-17
COc1ccccc1NC(=O)Nc1nc(C(N)Cc2ccccc2)cs1 (stereo not drawn),4,60*,-6,nt,nt,3
Cc1c(CN(C)C)c2c(n1C)C(=O)c1ccc(Br)cc1-2,6,6,12,0,4,-3
COc1ccc(/C=N/OCC(=O)N=Nc2c(O)[nH]c3ccc(Br)cc23)cc1OC,5,4,4,-13,12,0
COc1cccc(C=NNC(=O)C(C)SC(C)C(=O)NN=Cc2cccc(OC)c2)c1 (stereo not drawn),5,6,3,3,9,-5
